# PubChem BioAssay (NCATS)
# Inconclusive results are not listed. A number with no mark means an inactive call. Active and inactive are the calls of the source. Calls come from the whole dose curve; tested in HEK293 reporter line.
# Experiment: qHTS for Inhibitors of the Functional Ribonucleoprotein Complex (vRNP) of Lassa (LASV) Arenavirus: LASV Primary Screen - GLuc reporter signal (AID 1347082); note: nearly all actives have a fitted effect of over 60% in size
# Settings: LASV minigenome vRNP, Gaussia luciferase reporter; series mostly up to 57.5 µM; activity change, negative = inhibition: at the top concentration
# % is set by controls: 0 for no effect and ±100 for the full control effect; potency is the fitted concentration of half-maximal effect.
SMILES,"activity change, negative = inhibition",Potency
C=CCNC(N)=S,-7.08%,–
COC(=O)[C@]12CCC(C)(C)C[C@@H]1[C@@H]1C(=O)C=C3[C@@]4(C)C=C(C#N)C(=O)C(C)(C)[C@@H]4CC[C@@]3(C)[C@]1(C)CC2,–,4.85 µM (active)
CC1=C(/C=C/C(C)=C/C=C/C(C)=C/C(=O)O)C(C)(C)CCC1,–,inactive
CCOC(=O)C(=O)CCCCCCl,0.0409%,–
COc1cc(Nc2ncc(F)c(Nc3ccc4c(n3)NC(=O)C(C)(C)O4)n2)cc(OC)c1OC,22.9%,–
CC(C)C(C)(C)C(C)(C)C(C)(C)S,4.92% [at 115 µM],–
Nc1nc(-c2nn(Cc3ccccc3F)c3ncccc23)nc(N)c1N1CCOCC1,-1.94%,–
CC(C)(C)C(O)C(Oc1ccc(Cl)cc1)n1cncn1 (centres undefined),-22% [at 115 µM],–
Nc1cccc(S(=O)(=O)N2CCCN(S(=O)(=O)c3ccc4c(c3)OCCO4)CC2)c1,-25.4%,–
O=c1cc(-c2ccccc2)oc2ccccc12,–,inactive
O=C(O)c1ccc(-c2cc3cccnc3c(-c3ccc4nonc4c3)n2)cc1,-17.2%,–
Cn1cc(-c2ccc3nnc(Sc4ccc5ncccc5c4)n3n2)cn1,8.01%,–
CCn1c(-c2nonc2N)nc2cnc(Oc3cccc(NC(=O)c4ccc(OCCN5CCOCC5)cc4)c3)cc21,–,15.3 µM (active)
CCC[C@H](NC(=O)C(C#N)=Cc1cccc(Br)n1)c1ccccc1,-24.8%,–
O=C(NOC[C@H](O)CO)c1ccc(F)c(F)c1Nc1ccc(I)cc1F,-2.39%,–
COc1ccc2c(c1)c1c3n2CCN(C)C3=NCC1,-3.87%,–
C[C@H](CN1CCCC1)C(=O)c1ccc(C(F)(F)F)cc1,-3.14%,–
CO[C@H]1C=CC=C(C)C(=O)NC2=CC(=O)C(NCCN(C)C)=C(C[C@@H](C)C[C@H](OC)[C@@H](O)[C@@H](C)C=C(C)[C@@H]1OC(N)=O)C2=O,–,0.685 µM (active)
COc1ccccc1-c1cccc(-c2c(O)c3cc(C#N)c(Cl)cc3[nH]c2=O)c1,5.17% [at 115 µM],–
CC[C@H](CO)Nc1nc(NCc2ccccc2)c2ncn(C(C)C)c2n1,-22.4%,–

# Experiment: qHTS for Inhibitors of the Functional Ribonucleoprotein Complex (vRNP) of Lassa (LASV) Arenavirus: Viability assay - alamar blue signal for LASV Primary Screen (AID 1347083); note: nearly all actives have a fitted effect of over 80% in size
# Settings: cell viability, alamar blue fluorescence (LASV minigenome counter-screen); series mostly up to 57.5 µM; activity change, negative = reduced viability: at the top concentration
SMILES,Potency,"activity change, negative = reduced viability"
Clc1ccc2ncc(-c3cccc(NC4CNC4)n3)n2c1,21.7 µM (active),–
Clc1ccc(-c2nc3sccn3c2C=NOCc2ccc(Cl)c(Cl)c2)cc1,–,-8.68%
CCCN(CCC)c1c([N+](=O)[O-])cc(S(N)(=O)=O)cc1[N+](=O)[O-],–,-31% [at 115 µM]
O=C(C=Cc1c(C(=O)O)[nH]c2cc(Cl)cc(Cl)c12)Nc1ccccc1,–,35.3%
CC(=O)N[C@@H](Cc1ccc(O)cc1)C(=O)O,–,-4.06%
CN(C)c1ccc(Nc2nc(N)n(C(=O)c3c(F)cccc3F)n2)cc1,21.7 µM (active),–
N#CCNC(=O)c1ccc(-c2ccnc(Nc3ccc(N4CCOCC4)cc3)n2)cc1,21.7 µM (active),–
CC(=O)Oc1ccccc1C(=O)O,inactive,–
[O-][n+]1cccc(/C(Cl)=N/OC[C@@H](O)CN2CCCCC2)c1,–,2.05%
CC(C)C[C@H](NC(=O)CNC(=O)c1cc(Cl)ccc1Cl)B(O)O,1.53 µM (active),–
Nc1ccccc1N,–,-30.7% [at 115 µM]
CC(C)(C)C(=O)Oc1ccc2c(c1)nc(NC(=O)c1cccc([N+](=O)[O-])c1)n2CCCO,–,0.139%
c1ccc(-c2nn3c(c2-c2ccnc4cc(OCCN5CCOCC5)ccc24)CCC3)nc1,–,3.72%
CCN(CC)CCc1nc(-c2ccccc2)no1,–,-4.57%
CC(C)(c1ccc(O)cc1)c1ccc(O)cc1,–,13.8% [at 115 µM]
CC(C)=CCCC(C)=CCCC(C)=CCSc1ccccc1C(=O)O,2.43 µM (active),–
OCc1c[nH]c2ccccc12,–,-32.6% [at 115 µM]
Nc1cc(C(F)(F)F)c(-c2cc(N3CCOCC3)nc(N3CCOCC3)n2)cn1,1.22 µM (active),–
O=C(O)CNC(=O)CNC(=O)CNC(=O)CSC(=O)c1ccccc1,–,12.6%
C=CCNC(N)=S,–,-1.62%

SMILES,Potency,"activity change, negative = reduced viability"
COC(=O)[C@]12CCC(C)(C)C[C@@H]1[C@@H]1C(=O)C=C3[C@@]4(C)C=C(C#N)C(=O)C(C)(C)[C@@H]4CC[C@@]3(C)[C@]1(C)CC2,3.43 µM (active),–
CC1=C(/C=C/C(C)=C/C=C/C(C)=C/C(=O)O)C(C)(C)CCC1,inactive,–
CCOC(=O)C(=O)CCCCCCl,–,-3.35%
COc1cc(Nc2ncc(F)c(Nc3ccc4c(n3)NC(=O)C(C)(C)O4)n2)cc(OC)c1OC,–,-35.3%
CC(C)C(C)(C)C(C)(C)C(C)(C)S,–,8.77% [at 115 µM]
Nc1nc(-c2nn(Cc3ccccc3F)c3ncccc23)nc(N)c1N1CCOCC1,–,-37.7%
CC(C)(C)C(O)C(Oc1ccc(Cl)cc1)n1cncn1 (centres undefined),–,-6.65% [at 115 µM]
Nc1cccc(S(=O)(=O)N2CCCN(S(=O)(=O)c3ccc4c(c3)OCCO4)CC2)c1,–,-8.21%
O=c1cc(-c2ccccc2)oc2ccccc12,inactive,–
O=C(O)c1ccc(-c2cc3cccnc3c(-c3ccc4nonc4c3)n2)cc1,–,-34.7%
Cn1cc(-c2ccc3nnc(Sc4ccc5ncccc5c4)n3n2)cn1,–,5%
CCn1c(-c2nonc2N)nc2cnc(Oc3cccc(NC(=O)c4ccc(OCCN5CCOCC5)cc4)c3)cc21,12.2 µM (active),–
CCC[C@H](NC(=O)C(C#N)=Cc1cccc(Br)n1)c1ccccc1,34.3 µM (active),–
O=C(NOC[C@H](O)CO)c1ccc(F)c(F)c1Nc1ccc(I)cc1F,–,4.11%
COc1ccc2c(c1)c1c3n2CCN(C)C3=NCC1,–,0.69%
C[C@H](CN1CCCC1)C(=O)c1ccc(C(F)(F)F)cc1,–,5.28%
CO[C@H]1C=CC=C(C)C(=O)NC2=CC(=O)C(NCCN(C)C)=C(C[C@@H](C)C[C@H](OC)[C@@H](O)[C@@H](C)C=C(C)[C@@H]1OC(N)=O)C2=O,0.611 µM (active),–
COc1ccccc1-c1cccc(-c2c(O)c3cc(C#N)c(Cl)cc3[nH]c2=O)c1,–,0.256% [at 115 µM]
CC[C@H](CO)Nc1nc(NCc2ccccc2)c2ncn(C(C)C)c2n1,15.3 µM (active),–
